Experimental findings from the supplement of paper PMC3334620 are described below.

Whole data set: some 33,000 sequences, median “E-score (-0.5 to 0.5)” near -0.016, cut for the highest 2% near 0.31. This excerpt belongs to a sample that is enriched for the highest values.

Sequence of UniProt P40535 (P40535 whole entry, the tested form may be a part): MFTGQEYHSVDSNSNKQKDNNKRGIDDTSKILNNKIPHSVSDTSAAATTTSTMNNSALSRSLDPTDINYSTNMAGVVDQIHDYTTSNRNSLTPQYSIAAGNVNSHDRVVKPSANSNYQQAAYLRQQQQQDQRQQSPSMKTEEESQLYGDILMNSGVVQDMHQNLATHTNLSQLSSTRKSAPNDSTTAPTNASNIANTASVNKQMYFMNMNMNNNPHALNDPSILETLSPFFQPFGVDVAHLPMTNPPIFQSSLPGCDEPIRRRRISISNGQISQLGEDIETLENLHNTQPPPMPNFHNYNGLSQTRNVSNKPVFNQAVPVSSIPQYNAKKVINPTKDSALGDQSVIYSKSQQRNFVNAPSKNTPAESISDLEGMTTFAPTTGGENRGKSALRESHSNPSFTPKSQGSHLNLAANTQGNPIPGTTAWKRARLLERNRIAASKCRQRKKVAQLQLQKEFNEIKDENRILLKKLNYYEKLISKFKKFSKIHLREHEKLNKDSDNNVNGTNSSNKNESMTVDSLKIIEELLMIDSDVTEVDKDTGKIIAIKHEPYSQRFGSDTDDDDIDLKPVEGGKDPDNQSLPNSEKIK

In this assay the target is Cst6 (UniProt P40535). Description: PBM E-score (8-mer binding enrichment) (E-score (-0.5 to 0.5)); higher = stronger / more preferred TF binding. To be noted: protein concentration: 200 nM; construct: GST-DNA-binding domain. Put shortly:
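Universal all-10-mer Agilent arrays, fresh or stripped once, were converted to double-stranded form by primer extension. GST-tagged yeast transcription factors from PURExpress in vitro transcription/translation, full-length or DNA-binding domain only, were applied at about 100-200 nM and detected with fluorescent anti-GST. After masliner normalisation, the Universal PBM Analysis Suite scored each ungapped eight-base word together with its reverse complement by E-score.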
With AGAGCGGA, the “PBM E-score” value is -0.0178. With TGTCACAA, the “PBM E-score” value was 0.254. For TTATCCAA the value was 0.162; for AAAAGGTA, -0.0898. For ACATAATA the value was 0.345; for GCCAACGC, -0.0319.

ACGTCACA: the “PBM E-score” value is 0.484.

GACCTTAA: the “PBM E-score” value turned out to be -0.0362. As for ACTGGGCA, the figure is -0.16; as for GGAAATCA, 0.0954. As for CAGGGCCC, the figure is -0.335; as for GCACTCTA, -0.0783. As for GTCTTAAC, the figure is 0.14; as for CGATGAAC, -0.0118; as for CTCATCAC, 0.146. As to GATGTAAC, the “PBM E-score” value was determined as 0.341. As to AAAGGGGC, the “PBM E-score” value was -0.196. As for TTACGAAA, the figure is 0.284; as for ATGTCGTG, 0.0262; as for AGTTGATA, 0.103.

As to CCGCCGTC, the “PBM E-score” value was determined as 0.206. For ATTAAATC the value was 0.212. As for ATCCCTCG, the figure is -0.263. AAGTCATG: the “PBM E-score” value was 0.185. In the case of CATCTAAA, the “PBM E-score” value is 0.194. ATGACATA: the “PBM E-score” value came to 0.45. As for AAATGGCC, the figure is -0.0934. As for GGAAGTCA, the figure is -0.14. On to AAGACGGA, for which the “PBM E-score” value worked out at 0.00374. ATGACCTC: the “PBM E-score” value was determined as 0.349. As for AAAACGCG, the figure is 0.205; as for ACCGGTCA, -0.0152.

As for CAGAACGG, the “PBM E-score” value was -0.0224. For CGAGGACG the value was -0.269. For ACAAGTTG the value was -0.0486.

As to GTCATCAC, the “PBM E-score” value was determined as 0.409. For the sequence TCTTGACA, the “PBM E-score” value is 0.053.

ATCACTCA: the “PBM E-score” value was 0.138. For AGAACAAA the value was 0.34; for AAATCATA, 0.275; for ATGACGTC, 0.497.

As for AGATGATC, the “PBM E-score” value came to 0.0705. As for ACGTACCG, the figure is 0.0475; as for ATGTAACG, 0.235; as for AAAAGTGA, 0.306. As for CAGCCAAC, the figure is -0.13. For ACAATGGG the value was 0.0198; for CTACGTAG, 0.137; for CGTCATAG, 0.468. GAGACATA: the “PBM E-score” value was -0.00422. Consider TGCCAAAA, for which the “PBM E-score” value came to 0.0693. For AACGTAAG the value was 0.306; for TATGACGA, 0.424; for AGCCAAAG, -0.114. In the case of AGGTCAAG, the “PBM E-score” value stood at -0.0961. As for ATTGAAAC, the figure is 0.194; as for AGTAATAC, -0.0264. With ACCGTATA, the “PBM E-score” value was -0.0183.

Regarding CGAGCCCG, the “PBM E-score” value was -0.126. GTGATGGA: the “PBM E-score” value turned out to be 0.0419. For CTGATGCC the value was 0.113; for CCTGACGA, 0.182; for CTAACTAG, 0.0585. As for TCGCGTCA, the figure is 0.369; as for AGGGGGTA, -0.392; as for ATCGCAGG, -0.199. Turning to AAGGTAAT, the “PBM E-score” value is 0.129. As to ACGGCAAA, the “PBM E-score” value is 0.28. For CGACCTAA the value was 0.11; for ACGTCAGC, 0.482; for ATCACTTA, 0.194. As for CACTGACC, the figure is -0.133; as for CGCACGGA, 0.154. Regarding AGTGACGG, the “PBM E-score” value is 0.301. ATCATTAC: the “PBM E-score” value was determined as 0.375. As for AGGTGACC, the figure is 0.046; as for ACTACGTC, 0.157. In the case of AGTGATGG, the “PBM E-score” value is 0.0422. For GTCTAGAC the value was -0.0977. With CGCTGCGA, the “PBM E-score” value was 0.0077. As for TCACGTCA, the figure is 0.49. For CCTGACGC the value was -0.0402.

CATCATAC: the “PBM E-score” value stood at 0.374. For ATCGCTGG the value was -0.217. As for CCCACGGG, the figure is -0.214; as for TTCCAAAA, 0.0844. As for TCATGAGA, the figure is 0.214; as for ATTAAATA, 0.267. For the sequence CTGGGACA, the “PBM E-score” value was -0.219. For AACGTCCC the value was -0.173; for AGACGTCC, -0.00823.

On to ATCAAAGG, for which the “PBM E-score” value was -0.0902. ACTCGTCA: the “PBM E-score” value amounted to 0.351. Regarding GCGGGGTA, the “PBM E-score” value was determined as -0.201. As for AGGGGATG, the figure is -0.161.

TCGGAAAA: the “PBM E-score” value amounted to 0.113.

On to GTATACCA, for which the “PBM E-score” value was -0.051.

In the case of AGGACAAC, the “PBM E-score” value was 0.0452. As for ATCATGCA, the figure is 0.109; as for AGGTCAAT, 0.0479; as for GACATTTA, 0.115. AAATGACG: the “PBM E-score” value came out at 0.466. Take AATGCCGA: the “PBM E-score” value is 0.041. With ATAGCCAA, the “PBM E-score” value came to 0.0258. With ACTCATTG, the “PBM E-score” value turned out to be -0.129. For GGTCATTA the value was 0.178; for AGCCACAG, -0.232. As for CACCCTCA, the figure is -0.212. As for ACATCCAA, the figure is 0.131; as for ATTGCCTA, -0.141. For ATTCCAAA, the “PBM E-score” value came out at 0.118. For GCTATACC the value was -0.19.
